# Records with an inconclusive call do not appear. Active and inactive are the calls of the source. Calls come from the whole dose curve.
# Assay: Primary qHTS for Vero E6 cytotoxicity: counterscreen for inhibitors of SARS-S pseudo-typed particle cell entry (AID 1479150)
# Details: cell viability; series mostly up to 57.1 µM; activity change, negative = cytotoxicity: at the top concentration
# % is set by controls: 0 for no effect and ±100 for the full control effect.
SMILES,outcome,"activity change, negative = cytotoxicity"
CCOC(=O)/C=C(C)/C=C/C=C(C)/C=C/c1c(C)cc(OC)c(C)c1C,inactive,–
COC(=O)N/N=C/c1c[n+]([O-])c2ccccc2[n+]1[O-],inactive,–
O=C(O)[C@H](O)c1ccccc1,inactive,–
NC(N)=NCCN1CCCCCCC1,–,3.58% [at 0.573 µM] (inactive)
CC(CSC(=O)c1ccccc1)C(=O)N1C[C@@H](Sc2ccccc2)C[C@H]1C(=O)O (stereo partly drawn),inactive [at 26.4 µM],–
Cn1nnc2c(C(N)=O)ncn2c1=O,inactive,–
CC[N+](C)(CC)CCOC(=O)C1c2ccccc2Oc2ccccc21,–,-9.06% (inactive)
C[C@@H]1O[C@@H](OC[C@H]2O[C@@H](Oc3c(-c4ccc(O)c(O)c4)oc4cc(O)cc(O)c4c3=O)[C@H](O)[C@@H](O)[C@@H]2O)[C@H](O)[C@H](O)[C@H]1O,inactive,–
CC(C)(Oc1ccc(C2CC2(Cl)Cl)cc1)C(=O)O (stereo not drawn),inactive,–
CC(=O)CC(c1ccc([N+](=O)[O-])cc1)c1c(O)c2ccccc2oc1=O (stereo not drawn),inactive,–
CC(C)Cn1cnc2c(N)nc3ccccc3c21,–,-0.339% [at 26.4 µM] (inactive)
CC(=O)CC(c1ccccc1)c1c(O)c2ccccc2oc1=O (stereo not drawn),–,-0.0519% (inactive)
O=P(O)(O)C(Sc1ccc(Cl)cc1)P(=O)(O)O,inactive [at 0.573 µM],–
CC(C)Cc1ccc(C(C)C(=O)O)cc1 (stereo not drawn),inactive,–
CCCCC(O)/C=C(C)/C=C/C=C/C(=O)N1CCCC1=O (stereo not drawn),–,-7.71% (inactive)
C[C@H]1C[C@@H]2[C@H]([C@@H](O)C[C@@]3(C)[C@H]2CC[C@]3(O)C(=O)CO)[C@@]2(C)C=CC(=O)C=C12,–,-1.52% (inactive)
CCOc1cc(CC(=O)N[C@@H](CC(C)C)c2ccccc2N2CCCCC2)ccc1C(=O)O,inactive,–
CO[C@@]1(NC(=O)CSC[C@@H](N)C(=O)O)C(=O)N2C(C(=O)O)=C(CSc3nnnn3C)CS[C@@H]21,–,2.49% (inactive)
CNC(=O)c1c(I)c(NC(C)=O)c(I)c(C(=O)O)c1I,inactive,–

SMILES,outcome,"activity change, negative = cytotoxicity"
CCn1nc(C(=O)O)c(=O)c2cc3c(cc21)OCO3,inactive,–
CCCC(=O)O[C@]1(C(=O)COC(=O)CC)CC[C@H]2[C@@H]3CCC4=CC(=O)CC[C@]4(C)[C@H]3[C@@H](O)C[C@@]21C,inactive [at 26.4 µM],–
c1ccc(-c2nc[nH]c2-c2ccccc2)cc1,–,-4.73% (inactive)
CCCCCCCCCCCCCCCC(=O)OC(C)C,–,1.95% (inactive)
CC(=O)OCC(=O)[C@@]1(OC(C)=O)[C@@H](C)C[C@H]2[C@@H]3C[C@H](F)C4=CC(=O)C=C[C@]4(C)[C@@]3(F)[C@@H](O)C[C@@]21C,inactive,–
NS(=O)(=O)c1cc(C2(O)NC(=O)c3ccccc32)ccc1Cl (stereo not drawn),–,-2.15% (inactive)
C/C(=C(\CCO)SS/C(CCO)=C(\C)N(C=O)Cc1cnc(C)nc1N)N(C=O)Cc1cnc(C)nc1N,inactive,–
C[C@]12C=CC(=O)C=C1[C@@H](F)C[C@@H]1[C@@H]2[C@@H](O)C[C@@]2(C)[C@H]1CC[C@]2(O)C(=O)CO,inactive,–
COc1ccc2cccc(CCNC(C)=O)c2c1,inactive,–
Cc1c(F)c(N2CCNC(C)C2)cc2c1c(=O)c(C(=O)O)cn2C1CC1 (stereo not drawn),–,2.24% (inactive)
C[C@@H]1[C@H](O)[C@@H](C)/C=C/C=C\C=C\C=C\C=C\C=C\C=C\[C@H](O[C@@H]2O[C@H](C)[C@@H](O)[C@H](N)[C@@H]2O)C[C@@H]2O[C@](O)(C[C@@H](O)C[C@@H](O)[C@H](O)CC[C@@H](O)C[C@@H](O)CC(=O)O[C@H]1C)C[C@H](O)[C@H]2C(=O)O (stereo in doubt),inactive,–
CN(C)CCOC(=O)C(c1ccccc1)C1(O)CCCC1 (stereo not drawn),–,2.35% (inactive)
O=C(O)CCCCCCCC(=O)O,inactive,–
CC(=O)OC(C)C[N+](C)(C)C (stereo not drawn),–,2.69% (inactive)
CCc1cccc(CC)c1NC(=O)CN(CC(=O)O)CC(=O)O,–,3.88% (inactive)
CC(C(=O)O)c1ccc(/C=C2\CCCCC2=O)cc1 (stereo not drawn),–,-16.3% (inactive)
CN1C(C(=O)Nc2ccccn2)=C(O)c2ccccc2S1(=O)=O,inactive,–
NCCCCCC(=O)O,inactive,–
OC[C@H]1O[C@@H](Oc2ccc(O)cc2)[C@H](O)[C@@H](O)[C@@H]1O,–,2.79% (inactive)
